The list is not random: actives were taken first. Their share in the collection is about 4%.
KCC2 mod – KCC2 (human) Cl- transport modulation | Q9H2X9 | KCC2 cells, thallium flux FluoZin-2 fluorescence | B-score of Tl+ flux slope (higher = more flux/activation; lower = inhibition) at 10 µM | 190,000 compounds, 2.2% hits | AID 1456;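 active = thallium flux slope and its plate-corrected score both differing from the plate sample mean at a set confidence after two filtering rounds, in either direction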;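 note: slope of fluorescence scaled to starting intensity during 10 to 20 s after thallium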
Measles CPE – protection of cells from measles virus | 140,000 compounds, 1.5% hits | Measles virus-infected cells, CPE protection, absorbance | protection (pct of control), % at 4 µM; in the data active = protection mostly above about 24%, no sharp cut-off; inactive = mostly below about 26%
Arbovirus inh – blocks arbovirus infection | arbovirus infection cell-based antiviral screen | inhibition, % at 10 µM | 200,000 compounds, 0.37% hits; in the data active = inhibition above about 30%
HSV augment – HSV replication enhancement | maximum fold increase | AID 1956 | 220,000 compounds, 0.005% hits | HSV replication augmentation in cells, fold increase; in the data active = maximum fold increase above about 1.5; inconclusive = no clear call, values can overlap the other calls; tested in PC3 cells
ROMK mod – human ROMK K+ channel modulation, primary screen | P48048 | Tet-inducible ROMK, thallium flux fluorescence; actives lie on both sides | B-score at 10 µM | 130,000 compounds, 2% hits | AID 1918;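 active = signal ratio slope over the read window, or its plate-corrected B-score, at least 3 SD from the plate mean, either direction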;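 note: B-score of the F/F0 ratio slope over 7 to 12 s after thallium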
ROMK retest – human ROMK channel modulation, retest confirmation | normalized thallium flux (F/F0 slope) at 10 µM | shares compounds with ROMK mod | ROMK thallium flux, fluorescence ratio; hits give low values | 3,000 compounds, 54% hits | AID 1917;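 active = Flux at 10 µM at least 3 SD below or above vehicle control mean in one or both replicates; inconclusive = no clear call, values can overlap the other calls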
A number is an active result; . = inactive; ? = inconclusive; / = no result shown.

SMILES | KCC2 mod | Measles CPE | Arbovirus inh | HSV augment | ROMK mod | ROMK retest
CCCCCCCCn1c2c(c(=N)c3ccccc31)CCC2 | . | / | . | . | -6.62 | 0.0389
COc1ccc(CC(=O)NCc2n[nH]c(=S)n2-c2cccc(Cl)c2)cc1 | . | / | . | . | . | /
CC(Oc1ccc(Cl)cc1)c1ccnc(N)n1 (stereo unspecified) | . | / | . | . | . | /
CC1(C)Cc2ccccc2-c2nc3n(c(=O)c21)CCS3 | . | / | . | . | . | /
CCCCC(=O)NNC(=S)NC(=O)c1ccc([N+](=O)[O-])cc1 | . | / | . | . | . | /
Clc1ccc(Cl)c(OCCCCNCc2ccccc2)c1 | . | . | . | . | -3.2 | 0.066
Cc1ccc(S(=O)(=O)O/N=C2\CCCc3ccccc32)cc1 | . | . | . | . | . | /
C/C(=N\Nc1cc(C)nc(NCc2ccccc2)n1)c1ccc([N+](=O)[O-])cc1 | . | / | / | . | / | /
O=C(NCc1cccnc1)C(=O)Nc1nc(C23CC4CC(CC(C4)C2)C3)cs1 | . | / | / | . | / | /
CCc1cc(-c2n[nH]c(=S)n2CC)cs1 | . | . | . | . | . | /
COc1ccc(OC)c(/C(O)=C/C(=O)C(=O)Nc2cc(C)cc(C)c2)c1 | . | . | . | . | . | /
Cc1c(CCOC(=O)CC23CC4CC(CC(C4)C2)C3)sc[n+]1CC(=O)c1ccc(Br)cc1 | . | . | . | / | -5.97 | 0.0447
COc1ccc(CNCc2cn(-c3cccc(F)c3)nc2-c2ccc(C)o2)cc1 | / | / | . | . | . | /
O=C(c1ccc2c(=O)n(-c3ccccc3)c(=S)[nH]c2c1)N1CCCCC1 | . | / | . | . | . | /
COc1ccc(CN2CCN(Cc3csc(C(C)=O)c3)CC2CCO)c(C)c1C (stereo unspecified) | . | / | . | . | . | /
O=C(NC1CCCC1)c1n[nH]c2ccccc12 | . | / | . | . | . | /
COc1ccc(CNCCC(c2ccc(F)cc2)c2ccc(OC)cc2)cc1 (stereo unspecified) | . | . | . | . | -4.2 | 0.053
O=C(O)Cc1csc(-c2ccc(F)cc2)n1 | . | / | . | . | 3 | ?
Cc1onc(-c2ccccc2Cl)c1C(=O)Nc1nnc(-c2cccc([N+](=O)[O-])c2)s1 | / | . | . | . | / | 0.061
Nc1ccccc1NC1CCCCC1 | . | / | . | . | . | /
CCc1ccc(-c2cc(C(=O)N/N=C/c3ccco3)[nH]n2)cc1 | . | / | . | . | -3.19 | 0.0628
O=C1c2ccccc2C(=O)N1CCCn1c(=O)oc2ccccc21 | . | . | . | . | 0.79 | .
CCOC(=O)C(C)Sc1nc2ccccc2c(=O)n1CC (stereo unspecified) | . | . | . | . | . | /
CCNS(=O)(=O)c1ccc(NC(=O)Cc2ccc(F)cc2)cc1 | . | . | . | . | / | /
CC(C)c1ccc(NC(=O)CSc2ncccc2C(=O)Oc2cccc([N+](=O)[O-])c2)cc1 | . | . | . | . | . | /
SMILES | KCC2 mod | Measles CPE | Arbovirus inh | HSV augment | ROMK mod | ROMK retest
CC(C)OC(=O)c1c2c(n3ccccc13)C(=O)c1ccccc1C2=O | . | . | . | ? | / | 0.0515
Cc1cccc(OCCCCNCc2ccccc2)c1 | . | / | . | . | -1.3 | 0.062
COC(=O)c1cc(OC)c(OC)cc1NC(=O)Nc1cccc(C(C)=O)c1 | . | / | . | . | . | /
CCCCNC(=O)CN1C(=O)c2cccc(N)c2C1=O | . | / | . | . | . | 0.055
Cc1ccc(NC(=S)NCC2CCN(C(C)c3ccccc3)C2)cc1C (stereo unspecified) | . | / | . | . | -4.2 | 0.059
O=C(/C=C/c1ccc([N+](=O)[O-])cc1)N(c1ccccn1)C1CCCCC1 | . | / | . | . | 5.66 | .
O=C(CN(Cc1ccccc1)C(=O)CSc1nnc(COc2ccccc2)o1)NC1CCCC1 | / | . | . | ? | / | /
CCN(CC)C(=O)CSc1nc2ccccc2c(=O)n1CC1CCCCC1 | . | . | . | . | . | 0.0614
CC1(C)CC(=O)C2=C(C1)Oc1nc3ccccc3cc1C2C(C#N)C#N (stereo unspecified) | / | . | . | . | -3.55 | 0.0583
Cc1ccc(SC[C@H](CC(C)C)N2CCN(C)CCC2=O)cc1 | . | / | / | . | / | /
O=C(NNC(=O)c1cccc(-n2cnnn2)c1)c1ccccc1 | . | / | . | . | . | /
CC(C)(C)C(=O)NC1=NN(c2c(Cl)cc(Cl)cc2Cl)C(=O)C1 | . | / | . | . | . | /
CC(=O)[C@H]1CC[C@H]2[C@@H]3CCC4=CC(=O)CC[C@]4(C)[C@H]3CC[C@]12C | . | . | . | . | / | 0.065
